Test results from PubChem BioAssay (Tox21).
Results filed as inconclusive are left out. A call without a number means that no potency is given here. Unmarked numbers belong to inactive results. The source made the active and inactive calls. Unless noted, the call rests on the fitted dose curve; in most records, active means well fitted curve in the direction sought with a large enough effect in the repeat runs; inconclusive means weak or mixed curves; inactive means no such curve, though single readings can be large; an effect the other way counts as inactive or inconclusive.

Experiments:
[1] = qHTS assay to identify small molecule antagonists of the estrogen related receptor (ERR) signaling pathway - cell viability counter screen (AID 1224818); further: potency means the concentration at half of the fitted maximal effect;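 further: viability measured after 17.5 h of compound exposure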
Procedure, shortened: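 ERR reporter cells plated 6 h at 37 C/5% CO2, then compounds in DMSO pin-transferred and incubated 17.5 h at 37 C. Viability read as CellTiter-Fluor fluorescence after 30 min at 37 C.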

[2] = qHTS assay to identify small molecule antagonists of the estrogen related receptor signaling pathway with the pleiotropic PPARgamma coactivator (PGC) cell viability counter screen (AID 1224822; further: potency means the concentration at half of the fitted maximal effect)
Procedure, shortened: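 PGC/ERR cells were seeded at 2,000 cells/well, rested 6 h at 37 C/5% CO2, then given compounds in DMSO by pin tool and incubated 17.5 h at 37 C. Viability came from CellTiter-Fluor fluorescence after 30 min.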

[3] = qHTS assay to identify small molecule agonists of the estrogen related receptor signaling pathway with the pleiotropic PPARgamma coactivator (PGC) (AID 1224823)
Procedure, shortened: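 Cell-based luciferase assay in the NTP-supplied PGC/ERR line, 2,000 cells/well; 18 h compound exposure at 37 C, luminescence after One-Glo.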

[4] = qHTS assay to identify small molecule agonists of the estrogen related receptor (ERR) signaling pathway (AID 1224820)
Procedure, shortened: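 Quantitative HTS of the LOPAC library used NTP ERR reporter cells treated 18 h at 37 C. Signal is luminescence after One-Glo addition and a 30 min room-temperature incubation.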

[5] = test system: estrogen-related receptor alpha (ERRalpha) with PGC-1alpha coactivator, human; test: qHTS assay to identify small molecule antagonists of the estrogen related receptor signaling pathway with the pleiotropic PPARgamma coactivator (PGC) (AID 1224821; calls by dose curve;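 further: series mostly up to about 46 µM; lower luminescence signal means antagonism of PGC/ERR signalling; nearly all actives have a fitted effect of over 50% in size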)
Procedure, shortened: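 Quantitative HTS for antagonism: PGC/ERR cells received compounds after 6 h attachment and were incubated 18 h at 37 C, with luminescence (One-Glo) as the endpoint.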

Compound	Potency [1]	Potency [2]	Potency [3]	Potency [4]	Potency [5]
O=C1CC[C@@]2(O)C3Cc4ccc(O)c5c4C2(CCN3CC2CC2)[C@H]1O5 (stereo not given in full)	inactive	inactive	–	–	–
Ic1ccccc1CNC1C2CCN(CC2)C1C(c1ccccc1)c1ccccc1 (stereo not given)	19.6 µM (active)	19.6 µM (active)	inactive	–	–
C[C@]12CCC3C(CC[C@H]4C[C@H](O)CC[C@]34C)C1CC[C@@H]2C(=O)CO (stereo not given in full)	inactive	inactive	inactive	inactive	inactive
